About 83,000 compounds went through this panel and 20% of them were active in at least one assay; those are over-represented in the sample as a whole.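 Values shown are percent growth following 48 h exposure of cells in 96-well plates to a single concentration of compound; below 10 was considered active.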 Values without a mark were called inactive. Active and inactive are the calls of the source.
How the values were obtained:
Assay in all cases: NCI-60 one-dose screen, 48 h (100 = growth as untreated, 0 = no growth, -100 = all killed)
HCT-15 colon = conditions: 10 µM unless noted
HT29 colon = conditions: 10 µM unless noted
SNB-19 CNS = conditions: 10 µM unless noted
U251 CNS = conditions: 10 µM unless noted
PC-3 prostate = conditions: 10 µM unless noted
SK-MEL-5 melanoma = conditions: 10 µM unless noted
UACC-62 melanoma = conditions: 10 µM unless noted
LOX IMVI melanoma = conditions: 10 µM
SK-MEL-28 melanoma = conditions: 10 µM unless noted
SK-MEL-2 melanoma = conditions: 10 µM unless noted
EKVX NSCLC = conditions: 10 µM unless noted
SN12C renal = conditions: 10 µM unless noted
UO-31 renal = conditions: 10 µM unless noted
TK-10 renal = conditions: 10 µM unless noted
ACHN renal = conditions: 10 µM unless noted
CAKI-1 renal = conditions: 10 µM unless noted
A498 renal = conditions: 10 µM unless noted
CCRF-CEM leukemia = conditions: 10 µM unless noted
MOLT-4 leukemia = conditions: 10 µM unless noted

Row | SMILES | growth (HCT-15 colon) | growth (HT29 colon) | growth (SNB-19 CNS) | growth (U251 CNS) | growth (PC-3 prostate) | growth (SK-MEL-5 melanoma) | growth (UACC-62 melanoma) | growth (LOX IMVI melanoma) | growth (SK-MEL-28 melanoma) | growth (SK-MEL-2 melanoma) | growth (EKVX NSCLC) | growth (SN12C renal) | growth (UO-31 renal) | growth (TK-10 renal) | growth (ACHN renal) | growth (CAKI-1 renal) | growth (A498 renal) | growth (CCRF-CEM leukemia) | growth (MOLT-4 leukemia)
1 | COc1ccc(-c2ccnc(SCc3cc4cc(OC)ccc4[nH]c3=O)n2)cc1 | 10.5% | 19.9% | 36.3% | 22.7% | 23.8% | -3.59% (active) | 16.4% | 18.7% | 36.5% | 12.8% | 34% | 14.7% | 21.1% | 36.8% | 33.6% | 38.8% | 79.6% | 6.65% (active) | 4.45% (active)
2 | COc1c(F)ccc(C(=O)Nc2ccc3nc(NC(=O)C4CCCN(S(=O)(=O)c5cccc(Br)c5)C4)sc3c2)c1F (stereo unspecified) | 80.8% | 85.7% | 82.7% | 75% | 57.8% | 89.4% | 80.8% | 85% | 97.8% | 94.9% | 90.9% | 88.4% | 79.3% | 118% | 82.9% | 76.4% | 112% | 89.5% | 49.3%
3 | CCOC(=O)c1ccc(Nc2nc(NN)nc(-c3ccc(OC)cc3)c2C#N)cc1 | 106% | 115% | 92.2% | 106% | 85.2% | 90.1% | 93.4% | 114% | 113% | 114% | 118% | 114% | 93.8% | – | 113% | 105% | 118% | -5.35% (active) | 36.1%
4 | O=C(c1ccc(OCCN2CCOCC2)cc1)C1[C@H](c2ccc(Cl)cc2)[C@@H](c2ccccc2)NC12C(=O)Nc1ccc(Br)cc12 (stereo partly specified) | 8.44% (active) | -76.6% (active) | 37.4% | 22.6% | 3.86% (active) | 47.3% | 38.5% | -75.2% (active) | 44.1% | 28.3% | 19.8% | -8.07% (active) | 15.1% | 40.2% | 5.53% (active) | – | 91.5% | 20.7% | -33.9% (active)
5 | Cn1cc(-c2cc3nc(-c4cn(C)c5ncc(Br)cc45)cc(N)n3n2)c2cc(Cl)ccc21 | -77.6% (active) | -89.2% (active) | -74.2% (active) | -67.9% (active) | -62.5% (active) | -77.1% (active) | -96% (active) | -95.1% (active) | -90.7% (active) | -76% (active) | -71.1% (active) | -87.9% (active) | -87.8% (active) | -94.9% (active) | -100% (active) | -71.7% (active) | -1.96% (active) | -37.4% (active) | -47.5% (active)
6 | C=C1CC[C@@H]2[C@]3(C)COC(c4ccccc4)O[C@@H]3CC[C@@]2(C)[C@@H]1C/C=C1/C(=O)OCC1OC(C)=O (stereo partly specified) | -87.3% (active) | -93.1% (active) | 55.5% | -89.9% (active) | -41.4% (active) | -45.1% (active) | -82.7% (active) | -100% (active) | -86.9% (active) | -61.5% (active) | 21.8% | -96.9% (active) | -94.1% (active) | -21.2% (active) | – | 20.6% | 129% | -29.3% (active) | -28.7% (active)
7 | CN1C(=O)/C(=C/c2ccc(C(=O)Nc3ncc(Cc4ccc(Cl)cc4Cl)s3)cc2)SC1=S | 25.7% | 19.7% | 66.6% | 72.7% | 38.9% | 17.1% | 8.83% (active) | 29.7% | 41% | 19.7% | 63% | 36.1% | 40.4% | 71.4% | 31.3% | 30.1% | 87.6% | 40.2% | 31.1%
8 | O=C(/C=C/Nc1ccc2oc(=O)ccc2c1)c1cc2cc(Br)ccc2oc1=O | 102% | 103% | 97.5% | 102% | 98% | 103% | 97.5% | 99.3% | 112% | 107% | 105% | 102% | 81.4% | 124% | 107% | 92.5% | 144% | 120% | 115%
9 | C=C1CCC2C3(C)COC(c4cccs4)OC3CCC2(C)C1CC(Sc1ccccc1)C1=CCOC1=O (stereo unspecified) | 44.3% | 69.4% | 95.4% | 69.1% | 53.5% | 89.2% | 71.7% | -77.9% (active) | 99.4% | 98.2% | 116% | 46.4% | 58.5% | 118% | 91.1% | 101% | 133% | 1.2% (active) | 52.9%
10 | COc1c(F)ccc(C(=O)Nc2ccc3nc(NC(=O)C4CCCN(S(=O)(=O)c5ccc(C(F)(F)F)cc5)C4)sc3c2)c1F (stereo unspecified) | 85.7% | 79.1% | 83.8% | 76% | 57.7% | 84.9% | 65.8% | 83.3% | 92.3% | 84.7% | 103% | 82.4% | 55.3% | 99.9% | 72.3% | 61.2% | 96.7% | 89.5% | 47.2%
11 | O=c1[nH]c2ccc(Cl)cc2cc1CSc1nccc(-c2ccc(Cl)cc2)n1 | 56.9% | 67.7% | 40.4% | 47.4% | 49.9% | 48.6% | 31.8% | 57.5% | 46.1% | 34.5% | 42.8% | 39.9% | 60% | – | 20.2% | -51.3% (active) | 98.4% | 113% | 85.5%
12 | COc1ccc(-c2ccnc(SCc3cc4ccccc4[nH]c3=O)n2)cc1 | 28.2% | 29.5% | 64% | 64.1% | 69.6% | 59.1% | 44.8% | 49.9% | 73% | 67.2% | 69.8% | 49.1% | 68.4% | 85.2% | 74.4% | – | 93.2% | 48.1% | 11.1%
13 | CC1=C(C#N)C2=NNCC(c3ccccc3)=NN2C(c2ccccc2)=C1 | 104% | 114% | 97.3% | 96.2% | 106% | 106% | 96% | 109% | 109% | 113% | 99.7% | 105% | 91.2% | 103% | 110% | 99.8% | 132% | 110% | 114%
14 | CCOC(=O)/C=C/c1cccc2c1C(=O)NC(C)(c1cc3cc(Cl)ccc3oc1=O)N2 (stereo unspecified) | 20.9% | 32.5% | 33.8% | 33.9% | 17.4% | 10.2% | 13.4% | 22.2% | 53.9% | 7.1% (active) | 31.8% | 31.5% | 11.7% | 46.2% | 10% | – | 30.3% | 37.4% | 4.75% (active)
15 | CC1(c2cc3cc(Br)ccc3oc2=O)NC(=O)c2c(/C=C/C(=O)OC3CC4CCC3(C)C4(C)C)cccc2N1 (stereo unspecified) | 82.9% | 88.7% | 72% | 69.8% | 36.5% | 74.5% | 79.8% | 84.5% | 86.5% | 92.7% | 62.1% | 75.5% | 59.8% | 104% | 76.6% | 78.2% | 142% | 82.2% | 47%
16 | Cn1cc(-c2cc(N)n3nc(-c4cn(C)c5ncc(Br)cc45)cc3n2)c2cc(Br)cnc21 | -76.6% (active) | -85% (active) | 10% | -62.1% (active) | 1.06% (active) | 34.8% | -82.3% (active) | -100% (active) | -49.9% (active) | 39.5% | 85.1% | 12.4% | 45.8% | -10.2% (active) | – | – | 114% | 3.66% (active) | -54.3% (active)

From PubChem BioAssay (NCI)
